High-throughput results deposited in PubChem BioAssay by several laboratories.
MazEF act – activators of E. coli MazEF toxin-antitoxin RNase | P0AE70 | 350,000 compounds, 0.32% hits | activation, % at 20 µM | FAM/BHQ RNA-DNA oligo cleavage fluorescence, 5 h; in the data active = activation above about 50%
Target sequence (P0AE70 whole entry, looked up): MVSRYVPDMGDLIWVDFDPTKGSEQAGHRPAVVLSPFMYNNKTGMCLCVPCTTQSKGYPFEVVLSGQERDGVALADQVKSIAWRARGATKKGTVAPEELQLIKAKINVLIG
BoNT-F LC inh – inhibitors of Botulinum neurotoxin F light chain protease; inhibition, % at 10 µM; Multiplex microsphere protease cleavage assay, flow cytometry; AID 588497; 360,000 compounds, 0.22% hits; in the data active = inhibition above about 35%, passing the limit was not always enough; inconclusive = no clear call, values can overlap the other calls
BH1578 lux ind – induces V. cholerae light production without autoinducers; V. cholerae BH1578 lux reporter, luminescence, 6 h; activation, % at 18.7 µM; 350,000 compounds, 0.16% hits; AID 588436; in the data active = activation mostly above about 9.7%, no sharp cut-off; inconclusive = no clear call, values can overlap the other calls; inactive = mostly below about 3.7%
Autofluor counter – flagged as autofluorescent in microsphere protease counterscreen | 360,000 compounds, 3.1% hits | compound autofluorescence counterscreen, microsphere flow cytometry; active compounds read high | AID 624483 | fluorescence intensity (concentration not given with the values); in the data active = fluorescence intensity above about 16000; inconclusive = no clear call, values can overlap the other calls
Anthrax LF prot – anthrax lethal factor protease inhibition. P15917. multiplex microsphere protease cleavage assay, LF. inhibition, % at 10 µM. 360,000 compounds, 0.12% hits
BoNT A protease – blocks Botulinum neurotoxin A light chain protease. multiplex microsphere protease substrate cleavage, flow cytometry. inhibition, % at 10 µM. 360,000 compounds, 0.17% hits. AID 588499
Large screens that a line does not name were inactive. Most compounds without a hit are left out; they make up all but 3.9% or so of the library. Rule as the data show it, unless noted: active = inhibition above about 30%; inconclusive = no clear call, values can overlap the other calls; inactive = below that.

Cn1nc(C(F)(F)F)c(C(=O)Nc2ccc(Cl)cc2)c1Cl	Autofluor counter inconclusive, BoNT A protease inconclusive (no result: BH1578 lux ind)
Cc1noc(C)c1-c1ccc(C(=O)Nc2ccccc2)c2occc12	none (no result: MazEF act)
CSc1nnc(N2C(=O)C(O)=C(C(=O)c3ccco3)C2c2ccccc2)s1 (centres undefined)	MazEF act 54
CN(C)c1ccc(NC(=O)c2ccc3nsnc3c2)cc1	Autofluor counter 22463, BoNT A protease inconclusive
CCc1cccc(NC(=O)COC(=O)c2c(C)nn(-c3ccccc3)c2C)c1	none
O=C(CN1CCN(c2ccccn2)CC1)Nc1ccc(Cl)c(C(F)(F)F)c1	none
CC1(c2nnc(-c3cccc(Cl)c3)o2)CC(c2ccc(OC(F)(F)F)cc2)=NO1 (centres undefined)	none
O=C(NNC(=O)c1cccc(S(=O)(=O)N2CCc3ccccc32)c1)c1ccccc1	none
COc1ccc(C2c3ccc4ccccc4c3Oc3ncn(CCCN(C)C)c(=N)c32)cc1 (centres undefined)	MazEF act 50.3
O=C(Cc1csc(N2CCOCC2)n1)N/N=C/c1ccc(F)cc1	Autofluor counter 20712
O=C(c1cc(Cl)cc(Cl)c1)N1CCOCC1	Autofluor counter 20304
CSc1ccccc1NC(=O)C1=COCCO1	none
COc1ccccc1NC(=O)c1ccc[n+]([O-])c1	none
CC(C)(C)c1ccc(C(=O)CCCSC2=C(C#N)C(c3ccco3)C3=C(CCCC3=O)N2)cc1 (centres undefined)	Autofluor counter 23545, BoNT A protease inconclusive
COc1ccccc1N1CCN(CC(=O)Nc2ccc(Cl)c(C(F)(F)F)c2)CC1	Autofluor counter 16616
CCOC(=O)C1=C(C)Nc2ncnn2C1/C=C/c1ccccc1 (centres undefined)	Autofluor counter 20063
CCCn1c2ccccc2c2nnc(SCC(=O)OCC)nc21	none
COc1cccc(/C(O)=C2\C(=O)C(=O)N(c3ccccn3)C2c2cccc(OC)c2OC)c1 (centres undefined)	Autofluor counter 21089
O=C(O)CN1C(=O)CSc2ccccc21	none
CCc1nc(SCCO)c2oc3ccccc3c2n1	none
CC(C)OC(=O)c1nn2c(C(F)(F)F)cc(-c3ccc(Br)o3)nc2c1Br	MazEF act 351, Autofluor counter 20340
CC(C)C(c1nnnn1C(C)(C)C)N1CCOCC1 (centres undefined)	none
COCC(=O)Nc1nc2n(n1)C(c1ccc(Cl)cc1)CC(c1ccc(OC)cc1)N2 (centres undefined)	none
COc1ccc(-n2c(-c3ccco3)n[nH]c2=S)cc1	Autofluor counter 22219
COc1ccc(CC(=O)Nc2ccc(S(=O)(=O)Nc3nccc(C)n3)cc2)cc1	none
Cc1ccccc1C(=O)NNC(=O)c1cccc(Br)c1	none
COc1ccc2c(c1)c1nc3ccccc3nc1n2CCn1c(=O)oc2ccccc21	Autofluor counter 16506
C[C@H](CO)N1C[C@H](C)[C@@H](CN(C)C(=O)CCCN(C)C)OCc2cn(nn2)CCCC1=O	none
CC(=O)c1ccc(Sc2ccccc2)cc1	Autofluor counter 22491
COC(=O)c1cc(Cl)c(NC(=O)c2ccc(F)cc2)cc1OC	none
O=C(NC[C@@H]1CCCO1)c1cccc2c1C(=O)c1ccc(N3CCOCC3)cc1S2(=O)=O	none
Cc1nc(C)c(C(=O)Nc2ccccc2-c2ccccc2)o1	Autofluor counter 23592
Cc1sc(NC(=O)C2CCCCC2C(=O)O)c(C(N)=O)c1C (centres undefined)	Autofluor counter 23098
C[C@@H]1CN([C@@H](C)CO)S(=O)(=O)c2ccc(-c3ccccc3)cc2O[C@@H]1CN(C)Cc1ccccc1C(=O)O	none
Cc1ccc(-n2nnnc2SC(C)C(N)=O)c(C)c1 (centres undefined)	BH1578 lux ind 16.7
COCc1c(C(=O)Nc2nnc(C3CC3)s2)oc2ccccc12	none
CC(=O)c1cc2c(ccc3ccccc32)oc1=O	none
N#CCCN(CCC#N)C(=O)c1ccc2c(c1)OCO2	Autofluor counter 20717
O=S(=O)(CCSc1ccccn1)c1nc2ccccc2s1	Autofluor counter 23137
COC(=O)c1c(C(=O)c2ccc(Br)cc2)n(C)c2ccccc12	BoNT-F LC inh inconclusive, Autofluor counter inconclusive, Anthrax LF prot inconclusive, BoNT A protease inconclusive
Cc1ccc(N2C(=O)CC3(CCCC3)CC2=O)cc1	BoNT-F LC inh inconclusive, Anthrax LF prot 32
CCCOc1ccc(-c2nc(C#N)c(NCC3CCCO3)o2)cc1 (centres undefined)	Autofluor counter 24772
CC(O)c1cccc(NC2=CC(=O)CC(C)(C)C2)c1 (centres undefined)	Autofluor counter 22635
O=C(Oc1cccnc1)c1cc(S(=O)(=O)N2CCCCC2)ccc1Cl	Autofluor counter 21012
Cc1c(Cl)cccc1NC(=S)N(CCN(C)C)C(C)c1ccccn1 (centres undefined)	none
Cc1c(CC(=O)O)c(=O)oc2c(C)c(OCc3ccc(F)cc3F)ccc12	none
CC1CC(C)CN(C(=O)C2CCN(S(=O)(=O)c3c(Cl)cccc3Cl)CC2)C1 (centres undefined)	none
Cc1cc(C)nc(SCC(=O)c2c(N)n(C)c(=O)n(C)c2=O)n1	Autofluor counter 23309, BoNT A protease inconclusive
O=C(CNC(=O)c1ccc(S(=O)(=O)N2CCCC2)cc1)N/N=C/c1ccc(Cl)cc1Cl	MazEF act 74
COC(=O)c1c(S(N)(=O)=O)c2ccccc2n1C	Autofluor counter 21700
CN(Cc1ccccc1)C(=O)CN1C(=O)C2C3C=CC(C3)C2C1=O (centres undefined)	Autofluor counter 21276
CCn1c(Cc2ccccc2)nnc1SCC(=O)c1c(N)n(C2CC2)c(=O)[nH]c1=O	none
CCCCC(=O)Nc1c(-c2ccc(OC)c(OC)c2)c(=O)c2ccccc2n1C	none
Cc1ccc(NC(=O)C(C)N2C(=O)C3C4CC(C(Br)C4Br)C3C2=O)cc1 (centres undefined)	BH1578 lux ind 38.0, Autofluor counter 22632
O=C(CCCC(=O)OCC(=O)c1ccc(F)cc1)Nc1cc(C(F)(F)F)ccc1Cl	Autofluor counter 20642, BoNT A protease inconclusive
COC(=O)c1noc(-c2ccc(C)cc2)n1	Autofluor counter 23185
CCC(C)(C)NC(=O)C(c1ccc(F)cc1)N(Cc1cccs1)C(=O)c1cnccn1 (centres undefined)	none
CN(Cc1ccccc1)S(=O)(=O)c1ccc(N2CCOCC2)nc1	none
O=C(NCCCn1ccnc1)c1cc(-c2ccc3c(c2)OCO3)on1	Autofluor counter 20683
O=C(CSc1ncccn1)Nc1cc(Cl)ccc1[N+](=O)[O-]	none (no result: BH1578 lux ind)
CCCC(=O)N1CCN(c2ccc([N+](=O)[O-])c(NC(C)c3ccccc3)c2)CC1 (centres undefined)	Autofluor counter 16602
CC(O)(c1ccc(F)c(F)c1)c1nc(-c2cc(F)cc(F)c2)cs1 (centres undefined)	none (no result: MazEF act)
CCn1cc(C(=O)c2ccccc2)c2ccccc21	Autofluor counter 22254, BoNT A protease inconclusive
Cc1ccc(NC(=O)COc2ccc(S(=O)(=O)N3CCOCC3)cc2)cc1	Autofluor counter 22684
O=C(CNS(=O)(=O)c1ccccc1)Nc1ccc(C(F)(F)F)cc1	none
COc1ccc(NC(=O)c2cnc(SC)nc2)cc1	none (no result: BoNT-F LC inh, Autofluor counter, Anthrax LF prot, BoNT A protease)
